BaF3 parental = counter-screen for JAK2V617F inhibitors: parental Ba/F3 viability inhibitors | CellTiter-Glo ATP luminescence | inhibition, % at 5.6 µM | actives 1.1% (n = 220,000) | AID 1486;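 active = inhibition above a per-campaign cutoff, the mean inhibition of all tested compounds plus 3 SD, cut at about 27% in these data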;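 note: 0% = DMSO wells and 100% = JAK Inhibitor I control wells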
aSyn UTR inh = MLPCN primary screen, SNCA 5' untranslated region; alpha-synuclein 5'UTR reporter, inhibitor activity; inhibition, % (tested at 7.5 µM); actives 0.82% (n = 300,000); AID 1813; in the data active = inhibition above about 60%;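 note: H4 neuroglioblastoma cells stably carrying SNCA 5'UTR luciferase fusion; 0% = DMSO wells and 100% = positive control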
Ba/F3 V617F tox = loss of viability in JAK2V617F-driven Ba/F3 cells; Ba/F3 EpoR-JAK2V617F viability, ATP luminescence; inhibition, % at 5.6 µM; actives 1.1% (n = 220,000); AID 1446;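 active = inhibition above the campaign mean plus 3 SD over all tested compounds, cut at about 24% in these data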;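 note: cytokine-independent growth of Ba/F3 cells driven by EpoR plus mutant JAK2; 0% = DMSO-treated cells and 100% = JAK inhibitor I control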
APP 5UTR inh = APP translation inhibition; SH-SY5Y APP 5'UTR-luciferase reporter, luminescence; inhibition, % at 2 µM; actives 0.82% (n = 190,000); AID 1285;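 active = inhibition above a set limit, derived from the sample mean plus 3 SD, cut at about 45% in these data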
KLF5 inhibitor = inhibitors of KLF5 expression; inhibition, % at 5 µM; actives 0.23% (n = 290,000); DLD-1 KLF5 promoter-luciferase reporter, luminescence;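 active = inhibition above a per-plate limit of that plate's mean compound inhibition plus 3 SD, cut at about 60% in these data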;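 note: 0% = DMSO wells and 100% = LY294002 at 200 µM; higher means less KLF5 promoter-driven luciferase light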
IEC-6 tox = kills IEC-6 intestinal cells in KLF5 counter-screen | actives 0.78% (n = 290,000) | IEC-6 cytotoxicity, luminescence viability | inhibition, % at 5 µM;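 note: 0% = plate median of test compound wells and 100% = cytotoxic reference compound wells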
IEC-6 cytotox cf = confirmation of cytotoxic compounds in rat IEC-6 intestinal epithelial cells | shares compounds with IEC-6 tox | IEC-6 rat intestinal epithelial viability, luminescence | inhibition, % at 5 µM | actives 63% (n = 1,900) | AID 1907;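 note: 0% = vehicle and 100% = reference cytotoxic drug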
Active calls of the source: *; . = no result given. Sampled rows, rich in hits. Any-hit rate of the full collection: about 2.2%. Cut-off read from the data, not from the text of the source, unless noted: active = inhibition above about 22%; inactive = the rest.

SMILES	BaF3 parental	aSyn UTR inh	Ba/F3 V617F tox	APP 5UTR inh	KLF5 inhibitor	IEC-6 tox	IEC-6 cytotox cf
O=C(O)CCc1ccccc1OC(=O)c1ccccc1	-4	10	0	.	-15	-8	.
CN1/C(=C\C(=O)CSc2cccc[n+]2[O-])C(C)(C)c2ccccc21	23	13	8	-9	-21	104*	-7
C[n+]1ccccc1/C=C1\Sc2ccccc2N1CCO	.	5	.	.	-31	1	.
Cn1cccc1/C=C1\SC(=Nc2ccccc2)NC1=O	72*	46	76*	.	39	68*	57*
CCOC(=O)c1c(NC(=O)COc2ccc3ccc(=O)oc3c2)sc(C(=O)N(C)C)c1C	.	-9	.	.	-13	5	.
Cc1ccc(C(=O)Nc2ccc(N3CCN(C)CC3)cc2)c(Cl)c1	.	-162	.	.	-95	-5	.
Cc1noc(C)c1C(=O)N1CCCC1	4	-9	3	5	-30	2	.
CCCCCCCn1c2c(c(=N)c3c1CCC3)CCCC2	88*	83*	100*	22	59	38*	37*
S=C(c1ccc(-c2ccc(Cl)cc2)o1)N1CCCCC1	0	-150	-1	-184	-165	-4	.
NCCCNc1nc(N)c([N+](=O)[O-])c(NC2CCCCC2)n1	.	49	.	.	55	46*	43*
COc1ccc(-c2ccc(CCC(=O)O)n2-c2ccccc2OC)cc1	.	-45	.	.	36	41*	-3
Cc1[nH]c2ccccc2c1/C=N/Nc1nc(Nc2ccccc2)nc(N2CCOCC2)n1	41*	7	32*	20	-36	76*	93*
CCS(=O)(=O)c1ncc(Cl)c(C(=O)Nc2ccc(S(=O)(=O)N3CCC(C)CC3)cc2)n1	.	65*	.	.	43	96*	8
Cc1ccc(CS(=O)Cc2ccc(C(=O)NCc3ccccc3Br)o2)cc1 (stereo not given)	.	-12	.	.	-18	-5	.
COC(=O)c1[nH]c2c(c1C)C(=O)CC(c1cccs1)C2 (stereo not given)	82*	85*	79*	95*	45	84*	50*
Cc1cc2c3c([nH]c2cc1S(=O)(=O)N1CCC2(CC1)OCCO2)CC(C)(C)CC3=O	.	15	.	.	-11	-6	.
COc1cc(OC)cc(C(=O)Nc2ccccc2C(=O)NCc2cccnc2)c1	.	15	.	.	8	2	.
Cc1ccc2nc(NCc3ccccc3)[nH]c2c1	76*	40	85*	10	24	82*	51*
O=C(NC1=C(Nc2ccc(Cl)cc2)C(=O)c2ccccc2C1=O)c1ccccc1	4	-31	-2	-7	14	8	.
O=C(CBr)Nc1c2c(nn1-c1ccccc1)CSC2	.	6	.	.	0	-4	.
CCOC(=O)C1=C(C)NC(SC)=C(C#N)C1CC(C)C (stereo not given)	81*	13	85*	.	52	70*	56*
COc1ccc(OCC(=O)Nc2ccccc2-c2ccccc2)cc1	7	21	4	11	10	28*	15
O=C(c1ccccn1)N(Cc1cccs1)C1(C(=O)NC2CCCCC2)CCCCC1	8	0	3	5	9	-6	.
Cc1ccc(N(C)S(=O)(=O)c2cc(-c3cnc(C4CC4)o3)ccc2C)cc1	.	9	.	.	2	3	.
CN(Cc1ccco1)S(=O)(=O)c1cc(F)ccc1CN1C(=O)c2cccnc2C1=O	.	9	.	.	-14	-4	.
SMILES	BaF3 parental	aSyn UTR inh	Ba/F3 V617F tox	APP 5UTR inh	KLF5 inhibitor	IEC-6 tox	IEC-6 cytotox cf
Cc1ccc(SCC(=O)N/N=C/c2ccco2)cc1	.	-2	.	.	-10	-1	.
CSc1cccc(NC(=O)CC2Oc3ccccc3NC2=O)c1 (stereo not given)	.	14	.	.	-25	-5	.
CCOc1ccc(C(O)(CCC(C)C)C(CN2CCOCC2)c2ccccc2)cc1 (stereo not given)	.	21	.	.	-16	-3	.
CCN1CCS/C1=C\C=C\C1=[N+](CC)CCS1	90*	19	101*	-3	5	37*	31*
COc1ccccc1/C=N/NC(=O)c1c(-c2ccccc2)noc1C	.	15	.	.	-7	-1	.
O=C(Nc1ccc(Cc2ccncc2)cc1)c1ccc([N+](=O)[O-])o1	.	-150	.	.	-22	51*	18
CCOc1ccc(N/C(SCc2cccc([N+](=O)[O-])c2)=C(/C#N)C(N)=O)cc1	13	-21	1	10	1	-18	.

Assay outcomes: PubChem BioAssay, several laboratories
